# This is one part of a sample in which hits are shown more often than they occur.
# Dicer processing – human Dicer pre-microRNA cleavage inhibition; cat-ELCCA pre-miR-21 Dicer processing, chemiluminescence; active compounds read high; z-score at 25 µM; 6% of 47,000 active; AID 1347074; in the data active = z-score above about 3, passing the limit was not always enough;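 also: plate controls were vehicle for no effect and no enzyme for full effect; higher signal means more uncleaved substrate so more Dicer inhibition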
# Target sequence (Q9UPY3 whole entry, looked up): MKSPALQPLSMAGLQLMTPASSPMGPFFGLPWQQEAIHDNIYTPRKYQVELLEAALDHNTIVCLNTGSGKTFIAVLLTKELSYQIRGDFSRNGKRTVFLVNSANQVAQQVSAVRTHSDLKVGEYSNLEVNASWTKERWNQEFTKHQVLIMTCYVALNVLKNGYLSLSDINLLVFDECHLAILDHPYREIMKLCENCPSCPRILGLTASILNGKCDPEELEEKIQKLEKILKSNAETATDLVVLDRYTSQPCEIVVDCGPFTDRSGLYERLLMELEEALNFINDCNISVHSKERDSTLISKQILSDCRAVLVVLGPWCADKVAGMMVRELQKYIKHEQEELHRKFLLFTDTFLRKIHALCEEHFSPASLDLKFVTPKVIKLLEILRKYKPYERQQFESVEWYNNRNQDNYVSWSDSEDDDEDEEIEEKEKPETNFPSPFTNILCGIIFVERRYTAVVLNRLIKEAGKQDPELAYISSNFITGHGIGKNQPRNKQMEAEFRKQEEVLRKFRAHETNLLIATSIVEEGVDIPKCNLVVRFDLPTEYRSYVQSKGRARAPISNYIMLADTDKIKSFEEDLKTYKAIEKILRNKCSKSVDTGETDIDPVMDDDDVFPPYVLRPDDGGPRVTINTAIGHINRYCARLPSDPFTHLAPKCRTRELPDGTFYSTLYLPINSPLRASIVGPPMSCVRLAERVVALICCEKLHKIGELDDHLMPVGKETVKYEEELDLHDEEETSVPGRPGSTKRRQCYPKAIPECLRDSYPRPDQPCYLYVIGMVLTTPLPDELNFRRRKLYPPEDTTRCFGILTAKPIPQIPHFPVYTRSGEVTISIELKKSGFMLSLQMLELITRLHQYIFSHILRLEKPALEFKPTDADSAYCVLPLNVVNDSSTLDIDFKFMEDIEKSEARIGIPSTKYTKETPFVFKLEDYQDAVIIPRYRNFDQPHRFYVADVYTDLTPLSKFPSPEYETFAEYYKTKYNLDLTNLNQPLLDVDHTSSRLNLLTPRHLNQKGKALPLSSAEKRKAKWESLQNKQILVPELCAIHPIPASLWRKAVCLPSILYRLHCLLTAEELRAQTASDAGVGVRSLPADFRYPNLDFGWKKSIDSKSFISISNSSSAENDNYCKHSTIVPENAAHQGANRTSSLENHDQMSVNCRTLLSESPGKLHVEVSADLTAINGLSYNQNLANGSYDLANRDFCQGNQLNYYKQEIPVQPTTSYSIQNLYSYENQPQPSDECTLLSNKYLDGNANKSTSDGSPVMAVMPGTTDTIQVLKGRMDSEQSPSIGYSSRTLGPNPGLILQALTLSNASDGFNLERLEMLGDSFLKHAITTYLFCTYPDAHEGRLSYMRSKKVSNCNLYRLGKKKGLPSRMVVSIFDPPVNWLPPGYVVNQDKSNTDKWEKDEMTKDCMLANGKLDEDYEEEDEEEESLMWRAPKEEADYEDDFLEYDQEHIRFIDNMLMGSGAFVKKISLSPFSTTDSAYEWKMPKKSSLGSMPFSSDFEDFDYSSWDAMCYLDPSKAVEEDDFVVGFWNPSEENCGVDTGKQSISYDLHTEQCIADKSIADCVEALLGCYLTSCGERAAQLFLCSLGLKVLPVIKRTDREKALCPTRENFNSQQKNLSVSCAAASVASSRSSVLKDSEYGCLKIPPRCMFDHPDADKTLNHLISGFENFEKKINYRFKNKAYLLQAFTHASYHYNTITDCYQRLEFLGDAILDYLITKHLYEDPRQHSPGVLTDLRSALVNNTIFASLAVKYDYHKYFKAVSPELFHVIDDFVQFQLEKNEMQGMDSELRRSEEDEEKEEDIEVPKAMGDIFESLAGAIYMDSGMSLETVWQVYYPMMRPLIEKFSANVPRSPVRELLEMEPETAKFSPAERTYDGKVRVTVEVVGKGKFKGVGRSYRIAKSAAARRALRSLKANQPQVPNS
# * hit, by the source's call.
SMILES,Dicer processing
COc1cccc(-n2cc(-c3ccc(F)cc3)nc2SCC(C)=O)c1,-3.2
CC(C)(C)OC(=O)NC(COCc1ccccc1)C(N)=O (stereo not drawn),-0.63
COC(=O)c1ccc(C2c3c(oc4ccccc4c3=O)C(=O)N2c2nc(C)c(C)s2)cc1 (stereo not drawn),0.42
COCCOC(=O)c1c(C)oc2ccc(OC(=O)c3ccco3)cc12,1.3
O=C1CC(c2ccccc2)CC2=C1C(c1ccco1)n1ncnc1N2 (stereo not drawn),3.9*
CCOC(=O)c1c[nH]c2ccc(C)cc2c1=O,0.68
O=c1[nH]c(C2CC2)nc2c1CSCC2,1.3
Cc1nn(C)c2oc(=O)cc(C(F)(F)F)c12,-1.9
CCCCC#Cc1ccc(-c2nnc(SCc3ccc(Cl)cc3)n2C)o1,1.1
CCOC(=O)c1c(C)oc2c(Br)cc(NS(=O)(=O)c3ccc(Cl)c(C)c3)cc12,0.56
CCS(=O)(=O)n1nc(-c2ccc(Cl)cc2)nc1SC,2.7
O=C(O)CCCc1nc(-c2cnc3n(c2=O)CCS3)no1,-0.26
CC(C)n1c(NCCO)nc2ccccc21,-0.94
CCOC(=O)c1c(NC(=O)c2ccco2)sc2c1CCC(CC)C2 (stereo not drawn),-3.1
Cc1ccc2c(c1)c1c(n2CC(O)CNCc2ccccc2)C(=O)CCC1 (stereo not drawn),-1.3
CCOCCOC(=O)COc1ccc2c(=O)c(Oc3cccc(C)c3)coc2c1,-1.4
CC(C)(C)C(=O)Nc1ccc(Cl)cc1-c1noc(C(C)(C)C)n1,-0.24
O=C(Nc1cccnc1)c1cc2c(ccc3ccccc32)o1,-0.39
CCOc1nc(-c2ccc(C)cc2)ccc1-c1noc(C(C)C)n1,0.58
O=C1Cc2ccccc2C(c2ccccc2)N1 (stereo not drawn),0.47
Cc1ccc(Cc2nc3ccccc3[nH]2)cc1,-0.64
Cn1c(=O)c2c(c3ccccc31)OC(=O)CC2c1ccsc1 (stereo not drawn),-0.27
Cc1ccc(/C=N/Nc2ncnc3sc(-c4ccccc4)cc23)o1,3.8*
O=C1CC(N2CCN(c3ccccc3)CC2)C=C1Nc1ccccc1 (stereo not drawn),4*
CCCc1cc(=O)[nH]c(SCC(=O)Nc2ccc(F)c(Cl)c2)n1,3.1*
SMILES,Dicer processing
CSc1sc(Br)c2c1/C(=N/OC(=O)c1ccc(Cl)cc1)CC(C)(C)C2,0.2
CN1C(=O)c2cccc3c(S(=O)(=O)NCCCC(=O)O)ccc1c23,0.78
CCOC(=O)C1CCN(c2nc3ccc(Cl)cc3s2)CC1,-1.4
COc1ccccc1OCCSc1nc(C)cc(=O)[nH]1,22
Cc1ccc(-c2nnc(SCc3ccc(F)cc3)o2)cc1,-0.07
Cc1ccccc1C1CC(c2ccccc2Cl)Nc2nc(N)nn21 (stereo not drawn),-0.09
COc1ccccc1Nc1nc(N)nc(CN2CCCCC2)n1,5.3*
CC1(C)NC(=O)N(CC(O)CN(Cc2ccccc2)Cc2ccccc2)C1=O (stereo not drawn),3*
Brc1cc2c(cc1Cn1c(-c3cncs3)nc3ccccc31)OCO2,4.3*
Cc1sc(NC2=NS(=O)(=O)c3ccccc32)nc1-c1ccc(Cl)cc1,3.6*
COc1ccc(C2CC(=O)C3=C(C2)Nc2ccccc2NC3c2ccc(OC)c(O)c2)cc1 (stereo not drawn),1
O=C(Nc1ncc2c(n1)CC(c1ccccc1)CC2=O)c1ccco1 (stereo not drawn),4.2*
FC(F)(F)c1c2c(nc3cc(-c4cccs4)nn13)-c1ccccc1C2,-0.63
C=CCN1C(=O)C2(/C(=C(/O)c3ccc(F)cc3)C(=O)C(=O)N2CCN(C)C)c2ccccc21 (stereo not drawn),3.9*
COc1ccccc1OCCSc1nnc2[nH]c(=O)cc(N)n12,1.9
CCOC(=O)c1ccc(CSc2n[nH]c(C)n2)o1,-1
COc1ccc2[nH]c(C(=O)O)cc2c1,0.75
O=C(O)CSCC(=O)N1CCN(c2nc(-c3ccccc3)ns2)CC1,1.2
COc1cc2c(cc1OC)/C(=C/c1ccc(C(F)(F)F)cc1)C(=O)N2,-0.13
c1ccc(-c2noc(-c3cccc4ccccc34)n2)nc1,1.3
C=CCN1Cc2ccc(C(=O)O)cc2C1,3.2*
O=C1/C(=C\c2ccc(Cl)c(Cl)c2)SC(=S)N1c1ccc(F)c(F)c1,0.62
N#CC1=C(Nc2ccccc2Cl)SC(c2ccncc2)NC1=O (stereo not drawn),0.01
O=C(OCCN1C(=O)C2C3c4ccccc4C(c4ccccc43)C2C1=O)c1ccccc1 (stereo not drawn),1.2
N#Cc1cccnc1N1CCN(C(=O)Nc2ccccc2)CC1,2.8
SMILES,Dicer processing
COc1cc(/C=N/NC(=S)Nc2ccccc2OC)ccc1O,5.1*
Fc1ccc2c(c1)/C(=N/NC(=S)NCC1CCCO1)CCS2 (stereo not drawn),-1.8
COc1ccc(NC(=O)CSCC(=O)O)c(N2CCOCC2)n1,1.6
CN(C)/C=C1\CCCc2ccccc2C1=O,3.4*
O=C(Cn1c(=O)sc2ccccc21)Nc1nccs1,-1.1
CC1=CC(C)(C)N(C(=O)CN2C(=O)C3CCCCC3C2=O)c2ccccc21 (stereo not drawn),-0.4
COc1cc(C(=O)NNC(=O)Cc2nc(-c3ccccc3)sc2C)cc(OC)c1OC,0.28
Cc1c(-c2ccccc2)nnn1-c1cccc(Cl)c1C#N,0.79
Cc1cc(C)c2c(N)c(C(N)=O)sc2n1,0.03
CCN(CC)CCC#CC(OC)(c1ccccc1)c1ccccc1,2.4
O=C1c2cc([N+](=O)[O-])ccc2-c2ccc([N+](=O)[O-])cc21,7.7*
C=CCn1c2ccccc2c2nn3cnnc3nc21,0.19
CCCc1[nH]nc2c1C(c1ccc(-c3ccccc3)cc1)C(C#N)=C(N)O2 (stereo not drawn),-1.5
O=C1C2C3C=CC(C3)C2C(=O)N1c1cccc(N2C(=O)C3C4C=CC(C4)C3C2=O)n1 (stereo not drawn),12
Cc1cc(C)c2c(=O)c(/C=C3/SC(=S)N(c4ccc(F)cc4)C3=O)coc2c1,5.5*
Cc1ccc(C)n1-c1ccc(Cl)cc1C(=O)O,12*
c1ccc(-c2nc3nc4ccccc4n3[nH]2)cc1,-0.68
Cc1cc2nc(SCC(=O)C(C)(C)C)[nH]c2cc1C,1.9
CC1=C(C(=O)OC(C)C)C(c2ccccc2F)C2=C(CC(c3cccs3)CC2=O)N1 (stereo not drawn),0.56
Cc1cc(NC(=O)c2cc(C(C)(C)C)oc2C)nc(C)n1,-1.1
O=C1CC(/C=C/c2ccccc2)Cc2nc(N3CCN(Cc4ccc5c(c4)OCO5)CC3)ncc21 (stereo not drawn),4.6*
N#Cc1c(C(F)(F)F)cc(-c2cccs2)nc1Sc1ccc(Cl)cc1,1.3
Cc1ccc(CN2C(=O)c3oc4ccc(F)cc4c(=O)c3C2c2ccc(O)cc2)cc1 (stereo not drawn),0.85
O=C(C1CC1)N1c2ccccc2CCc2ccccc21,2.8
O=C(O)CC(CC(=O)O)c1ccc(Cl)cc1Cl,-2.2
